Results reported in the supplement of paper PMC10849652.
The full data set covers some 7,900 targets. This sample favours those with a hit. About 0.6% of all pairs of compound and target were hits. Unmarked numbers belong to inactive results.

What was measured:
Experiment in all cases: log2 fold change, soluble protein after heating vs DMSO (PISA); higher = thermal stabilisation; K562 cells, 10 uM, 30 min; active = over 0.2 and 3.5 SD of the protein, either way, in both replicates (recomputed)
[1] = compound: Cc1ccc(NC(=O)c2ccc(CN3CC[C@H](N(C)C)C3)c(C(F)(F)F)c2)cc1Nc1nccc(-c2cncnc2)n1 [bafetinib]
How it was run: (§1)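 For each measurement, 10 μM compound was applied for 30 min to K562 cells at 2×10^6 cells/mL. Aliquots were heated for 3 min across 48°C-58°C, pooled, and extracted in PBS with 0.5% NP-40 at 4°C; the supernatant after 21,000xg for 90 min was soluble protein. This was quantified by TMTpro 16plex LC-MS/MS with channel sums equalised, and thermal stability was reported relative to control samples from duplicates, on a log2 fold-change scale.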

[2] = compound: Cc1cccc(CC(=O)N2CCc3c2ccc(-c2cn(C)c4ncnc(N)c24)c3F)n1
How it was run: as §1

[3] = compound: Cc1cn(-c2cc(NC(=O)c3ccc(C)c(Nc4nccc(-c5cccnc5)n4)c3)cc(C(F)(F)F)c2)cn1 [nilotinib]
How it was run: as §1

[4] = compound: Cc1nc(Nc2n[nH]c3c2CN(C(=O)N[C@H](CN(C)C)c2ccccc2)C3(C)C)c2sccc2n1
How it was run: as §1

[5] = compound: Cc1nc(Nc2ncc(C(=O)Nc3c(C)cccc3Cl)s2)cc(N2CCN(CCO)CC2)n1 [dasatinib]
How it was run: as §1

[6] = compound: Cc1ncc(-c2ccnc(Nc3ccc(S(C)(=O)=O)cc3)n2)n1C(C)C
How it was run: as §1

[7] = compound: Cn1cc(-c2ccc3c(c2)CCN3C(=O)Cc2cccc(C(F)(F)F)c2)c2c(N)ncnc21
How it was run: as §1

[8] = compound: Cn1cc(-c2ccc3nnc(C(F)(F)c4ccc5ncccc5c4)n3n2)cn1
How it was run: as §1

[9] = compound: Cn1cncc1[C@@](N)(c1ccc(Cl)cc1)c1ccc2c(c1)c(-c1cccc(Cl)c1)cc(=O)n2C [tipifarnib]
How it was run: as §1

[10] = compound: FC(F)(F)c1ccc(/C=C/c2nc(COc3ccc(CCCCn4ccnn4)cc3)co2)cc1 [mubritinib]
How it was run: as §1

[11] = compound: NC(=O)Nc1cc(-c2cccc(F)c2)sc1C(=O)N[C@H]1CCCNC1
How it was run: as §1

[12] = compound: NC(=O)c1cnc(N[C@@H]2CCCC[C@@H]2N)nc1Nc1cccc(-n2nccn2)c1
How it was run: as §1

[13] = compound: NC1(c2ccc(-c3nc4ccn5c(=O)[nH]nc5c4cc3-c3ccccc3)cc2)CCC1
How it was run: as §1

[14] = compound: NCC(=O)Nc1ccc(-n2nc(C(F)(F)F)cc2-c2ccc3c(ccc4ccccc43)c2)cc1
How it was run: as §1

[15] = compound: Nc1ccccc1NC(=O)c1ccc(CNC(=O)OCc2cccnc2)cc1 [entinostat]
How it was run: as §1

[16] = compound: O=C(CCCCCCC(=O)Nc1ccccc1)NO [vorinostat]
How it was run: as §1

[17] = compound: O=C(CCCCCCNC(=O)c1cnc(N(c2ccccc2)c2ccccc2Cl)nc1)NO [citarinostat]
How it was run: as §1

[18] = compound: O=C(O)c1ccc2c(c1)nc(Nc1cccc(Cl)c1)c1ccncc12 [silmitasertib]
How it was run: as §1

[19] = compound: O=C1NC(=O)C(c2cnc3ccccn23)=C1c1cn2c3c(cc(F)cc13)CN(C(=O)N1CCCCC1)CC2
How it was run: as §1

[20] = compound: c1cc(OCCN2CCCCC2)cc(-c2n[nH]c3ccc(-c4nnc[nH]4)cc23)c1
How it was run: as §1

Sequence of UniProt P17844 (P17844 whole entry, looked up): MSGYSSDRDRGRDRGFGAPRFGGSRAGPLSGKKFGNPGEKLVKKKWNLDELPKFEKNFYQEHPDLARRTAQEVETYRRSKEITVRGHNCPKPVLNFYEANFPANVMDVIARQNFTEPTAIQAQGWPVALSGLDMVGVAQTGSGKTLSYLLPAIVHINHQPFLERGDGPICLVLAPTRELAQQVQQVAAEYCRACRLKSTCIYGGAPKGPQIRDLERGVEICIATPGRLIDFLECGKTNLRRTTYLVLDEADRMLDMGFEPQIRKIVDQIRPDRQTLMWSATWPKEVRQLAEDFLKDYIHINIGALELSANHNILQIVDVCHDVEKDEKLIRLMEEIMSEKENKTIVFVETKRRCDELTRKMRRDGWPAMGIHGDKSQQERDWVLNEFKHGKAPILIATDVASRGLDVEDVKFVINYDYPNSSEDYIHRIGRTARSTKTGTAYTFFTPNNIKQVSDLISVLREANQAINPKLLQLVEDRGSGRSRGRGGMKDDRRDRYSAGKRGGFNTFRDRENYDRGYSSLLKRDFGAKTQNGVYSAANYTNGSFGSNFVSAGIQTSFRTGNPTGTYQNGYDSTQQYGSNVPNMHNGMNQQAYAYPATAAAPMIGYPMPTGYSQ
Sequence of UniProt P98082 (P98082 whole entry, looked up): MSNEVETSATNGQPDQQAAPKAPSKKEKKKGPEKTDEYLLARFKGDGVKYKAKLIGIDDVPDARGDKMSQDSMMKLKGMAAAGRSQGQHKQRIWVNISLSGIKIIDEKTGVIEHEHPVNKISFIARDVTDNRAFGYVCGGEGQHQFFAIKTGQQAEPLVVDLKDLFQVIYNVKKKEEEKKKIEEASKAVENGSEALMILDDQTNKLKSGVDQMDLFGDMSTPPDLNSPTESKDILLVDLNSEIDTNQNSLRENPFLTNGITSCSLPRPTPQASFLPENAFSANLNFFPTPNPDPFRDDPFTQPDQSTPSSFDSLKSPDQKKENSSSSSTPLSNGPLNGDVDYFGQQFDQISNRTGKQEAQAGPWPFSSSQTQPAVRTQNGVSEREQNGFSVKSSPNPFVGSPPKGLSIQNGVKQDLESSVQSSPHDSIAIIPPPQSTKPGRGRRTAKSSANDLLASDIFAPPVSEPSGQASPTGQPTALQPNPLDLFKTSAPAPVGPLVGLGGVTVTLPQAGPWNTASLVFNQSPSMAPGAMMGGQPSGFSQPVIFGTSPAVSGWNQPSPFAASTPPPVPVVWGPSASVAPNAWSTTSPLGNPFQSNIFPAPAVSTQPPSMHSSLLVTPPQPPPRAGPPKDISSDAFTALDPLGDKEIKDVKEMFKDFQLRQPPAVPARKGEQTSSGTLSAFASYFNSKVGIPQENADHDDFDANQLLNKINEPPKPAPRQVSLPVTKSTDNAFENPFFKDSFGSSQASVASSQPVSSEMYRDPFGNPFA
Sequence of UniProt O75822 (O75822 whole entry, looked up): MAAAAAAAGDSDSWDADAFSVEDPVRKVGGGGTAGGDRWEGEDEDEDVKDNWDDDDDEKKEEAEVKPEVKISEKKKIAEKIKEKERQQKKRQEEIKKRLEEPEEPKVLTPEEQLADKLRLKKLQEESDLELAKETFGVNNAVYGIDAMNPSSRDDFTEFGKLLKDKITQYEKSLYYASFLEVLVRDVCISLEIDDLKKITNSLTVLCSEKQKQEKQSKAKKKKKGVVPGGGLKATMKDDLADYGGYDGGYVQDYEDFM
Sequence of UniProt P11182 (P11182 whole entry, looked up): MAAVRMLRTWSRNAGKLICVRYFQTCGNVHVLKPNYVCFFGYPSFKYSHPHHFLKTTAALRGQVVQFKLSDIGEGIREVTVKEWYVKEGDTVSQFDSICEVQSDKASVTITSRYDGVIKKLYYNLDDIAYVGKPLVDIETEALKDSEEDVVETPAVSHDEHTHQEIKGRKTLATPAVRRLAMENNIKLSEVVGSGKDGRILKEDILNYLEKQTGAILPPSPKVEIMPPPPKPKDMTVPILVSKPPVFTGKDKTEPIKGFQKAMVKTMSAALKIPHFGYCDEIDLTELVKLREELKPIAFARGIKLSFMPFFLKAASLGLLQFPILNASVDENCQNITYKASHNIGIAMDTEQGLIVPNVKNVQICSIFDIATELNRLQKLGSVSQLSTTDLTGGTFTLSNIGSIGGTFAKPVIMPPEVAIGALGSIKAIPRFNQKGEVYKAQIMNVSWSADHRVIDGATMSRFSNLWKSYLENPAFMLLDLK
Sequence of UniProt Q96EV8 (Q96EV8 whole entry, looked up): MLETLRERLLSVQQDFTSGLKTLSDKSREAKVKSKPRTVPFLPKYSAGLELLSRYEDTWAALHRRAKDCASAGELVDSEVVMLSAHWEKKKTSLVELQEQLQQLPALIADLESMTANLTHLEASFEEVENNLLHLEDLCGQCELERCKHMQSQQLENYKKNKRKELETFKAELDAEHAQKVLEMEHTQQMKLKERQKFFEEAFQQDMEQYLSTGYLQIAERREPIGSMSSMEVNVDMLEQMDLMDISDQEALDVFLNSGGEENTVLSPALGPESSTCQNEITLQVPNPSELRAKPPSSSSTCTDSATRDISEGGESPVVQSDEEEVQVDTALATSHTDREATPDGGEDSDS
Sequence of UniProt Q14689 (Q14689 whole entry, looked up): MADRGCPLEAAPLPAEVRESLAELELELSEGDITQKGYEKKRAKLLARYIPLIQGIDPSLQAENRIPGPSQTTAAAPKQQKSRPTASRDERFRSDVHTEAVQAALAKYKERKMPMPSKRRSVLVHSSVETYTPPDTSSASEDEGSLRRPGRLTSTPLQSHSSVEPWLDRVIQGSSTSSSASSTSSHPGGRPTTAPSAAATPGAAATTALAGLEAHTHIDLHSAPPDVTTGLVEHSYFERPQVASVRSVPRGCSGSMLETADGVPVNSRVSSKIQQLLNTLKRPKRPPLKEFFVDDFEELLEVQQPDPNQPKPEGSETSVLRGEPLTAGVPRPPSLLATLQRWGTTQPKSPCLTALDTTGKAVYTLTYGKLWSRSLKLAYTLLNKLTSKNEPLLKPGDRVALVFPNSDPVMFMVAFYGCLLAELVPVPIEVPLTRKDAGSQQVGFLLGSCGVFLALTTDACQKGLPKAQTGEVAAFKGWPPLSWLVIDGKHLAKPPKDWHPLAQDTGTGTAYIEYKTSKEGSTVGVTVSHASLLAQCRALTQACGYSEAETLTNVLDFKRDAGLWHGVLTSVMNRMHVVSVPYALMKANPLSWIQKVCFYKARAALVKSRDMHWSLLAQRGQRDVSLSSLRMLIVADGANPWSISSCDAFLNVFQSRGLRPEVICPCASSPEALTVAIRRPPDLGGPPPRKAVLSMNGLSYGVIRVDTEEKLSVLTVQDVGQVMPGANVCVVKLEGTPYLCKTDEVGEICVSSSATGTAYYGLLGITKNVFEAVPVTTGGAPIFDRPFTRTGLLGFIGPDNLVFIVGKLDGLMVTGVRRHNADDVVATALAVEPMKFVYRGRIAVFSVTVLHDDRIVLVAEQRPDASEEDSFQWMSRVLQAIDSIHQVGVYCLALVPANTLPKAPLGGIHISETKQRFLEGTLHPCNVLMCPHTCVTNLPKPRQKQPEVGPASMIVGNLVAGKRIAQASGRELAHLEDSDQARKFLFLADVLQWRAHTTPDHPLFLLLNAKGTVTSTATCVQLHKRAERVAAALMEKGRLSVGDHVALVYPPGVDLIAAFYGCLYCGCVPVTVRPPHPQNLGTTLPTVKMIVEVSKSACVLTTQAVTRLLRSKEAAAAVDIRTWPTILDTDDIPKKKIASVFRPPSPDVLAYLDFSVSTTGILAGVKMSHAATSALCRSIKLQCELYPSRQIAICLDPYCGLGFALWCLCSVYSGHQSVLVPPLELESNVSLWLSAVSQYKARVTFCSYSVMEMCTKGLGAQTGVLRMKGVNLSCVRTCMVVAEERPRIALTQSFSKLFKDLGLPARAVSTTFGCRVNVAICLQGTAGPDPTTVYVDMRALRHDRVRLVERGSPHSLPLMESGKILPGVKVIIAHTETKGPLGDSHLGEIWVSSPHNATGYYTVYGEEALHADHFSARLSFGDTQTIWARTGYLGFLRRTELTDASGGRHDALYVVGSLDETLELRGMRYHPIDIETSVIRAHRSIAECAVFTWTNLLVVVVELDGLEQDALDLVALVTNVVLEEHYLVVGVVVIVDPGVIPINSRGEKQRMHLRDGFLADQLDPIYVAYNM
Sequence of UniProt Q7L014 (Q7L014 whole entry, looked up): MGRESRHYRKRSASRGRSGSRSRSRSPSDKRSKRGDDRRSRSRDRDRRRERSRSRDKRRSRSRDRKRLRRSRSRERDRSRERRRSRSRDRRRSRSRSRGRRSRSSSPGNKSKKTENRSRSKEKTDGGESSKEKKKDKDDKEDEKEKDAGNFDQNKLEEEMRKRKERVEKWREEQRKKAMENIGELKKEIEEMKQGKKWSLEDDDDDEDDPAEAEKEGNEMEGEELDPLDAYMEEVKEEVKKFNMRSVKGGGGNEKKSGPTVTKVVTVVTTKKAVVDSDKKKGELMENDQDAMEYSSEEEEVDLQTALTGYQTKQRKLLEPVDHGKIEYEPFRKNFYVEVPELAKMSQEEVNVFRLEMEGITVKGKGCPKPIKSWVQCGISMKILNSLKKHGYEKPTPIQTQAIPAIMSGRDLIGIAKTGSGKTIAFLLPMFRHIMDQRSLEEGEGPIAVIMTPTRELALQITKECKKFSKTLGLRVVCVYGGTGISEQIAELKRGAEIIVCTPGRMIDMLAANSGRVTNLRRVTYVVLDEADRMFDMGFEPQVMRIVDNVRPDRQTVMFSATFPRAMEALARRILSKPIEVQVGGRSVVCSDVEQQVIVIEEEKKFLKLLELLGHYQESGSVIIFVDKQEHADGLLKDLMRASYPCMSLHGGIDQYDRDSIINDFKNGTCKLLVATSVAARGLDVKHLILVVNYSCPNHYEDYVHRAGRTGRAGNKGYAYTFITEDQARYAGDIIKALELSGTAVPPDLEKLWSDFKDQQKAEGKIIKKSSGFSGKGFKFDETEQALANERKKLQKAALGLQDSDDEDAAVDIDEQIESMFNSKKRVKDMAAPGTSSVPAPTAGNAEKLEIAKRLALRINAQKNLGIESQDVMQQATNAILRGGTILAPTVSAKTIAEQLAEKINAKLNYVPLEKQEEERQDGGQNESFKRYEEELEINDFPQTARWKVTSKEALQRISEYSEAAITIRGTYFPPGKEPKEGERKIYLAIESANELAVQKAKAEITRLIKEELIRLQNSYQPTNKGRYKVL

Row | Target | log2 fold change [1] | log2 fold change [2] | log2 fold change [3] | log2 fold change [4] | log2 fold change [5] | log2 fold change [6] | log2 fold change [7] | log2 fold change [8] | log2 fold change [9] | log2 fold change [10] | log2 fold change [11] | log2 fold change [12] | log2 fold change [13] | log2 fold change [14] | log2 fold change [15] | log2 fold change [16] | log2 fold change [17] | log2 fold change [18] | log2 fold change [19] | log2 fold change [20]
1 | DDX5 (UniProt P17844) | 0.272 | 0.018 | 0.166 | -0.092 | -0.19 | 0.076 | 0.029 | 0.046 | -0.155 | 0.326 | -0.139 | -0.032 | -0.21 | -0.135 | 0.067 | 0.073 | 0.072 | -0.088 | -0.158 | -0.039
2 | DIP2A (UniProt Q14689) | -0.005 | -0.019 | 0.005 | -0.07 | -0.04 | 0.01 | 0.043 | -0.053 | 0.02 | 0.002 | -0.056 | 0.007 | -0.356 | 0.017 | 0.002 | 0.031 | 0.043 | 0.1 | -0.016 | 0.004
3 | CTSB (UniProt P07858) | -0.842 (active) | -0.038 | 0.001 | -0.028 | -0.008 | -0.029 | 0.014 | 0.033 | 0.008 | -0.007 | -0.013 | -0.043 | -0.283 (active) | 0.005 | -0.047 | 0.016 | -0.015 | 0.002 | -0.067 | -0.07
4 | DHPS (UniProt P49366) | 0.026 | -0.057 | 0.035 | 0.001 | 0.014 | 0.004 | 0.008 | -0.005 | -0.047 | 0.061 | 0.01 | 0.051 | 0.014 | 0.053 | -0.045 | 0.04 | 0.022 | -0.013 | 0.08 | -0.026
5 | DMXL1 (UniProt Q9Y485) | -0.14 | -0.034 | -0.002 | 0.018 | -0.099 | -0.012 | 0.021 | 0.021 | -0.035 | -0.053 | -0.026 | -0.075 | -0.052 | -0.015 | 0.033 | 0.069 | 0.005 | 0.04 | -0.007 | -0.071
6 | EIF3J (UniProt O75822) | -0.067 | 0.266 (active) | 0.001 | -0.019 | -0.018 | 0.008 | 0.022 | -0.014 | -0.013 | 0.033 | 0.035 | -0.033 | -0.072 | 0.007 | 0.012 | 0.143 | 0.001 | 0.042 | -0.017 | 0.022
7 | DBT (UniProt P11182) | 0.02 | -0.037 | 0.036 | -0.014 | -0.002 | -0.033 | -0.026 | -0.03 | 0.011 | -0.207 (active) | -0.009 | 0.003 | 0.005 | -0.021 | -0.042 | 0.006 | -0.011 | 0.027 | 0.022 | -0.093
8 | EXOC8 (UniProt Q8IYI6) | -0.081 | 0.071 | -0.054 | -0.137 | -0.1 | -0.012 | -0.015 | 0.028 | -0.038 | 0.039 | 0.044 | -0.044 | -0.373 (active) | -0.039 | 0.108 | 0.051 | 0.084 | 0.035 | 0.045 | -0.062
9 | DTNBP1 (UniProt Q96EV8) | 0.014 | 0.004 | -0.047 | -0.027 | 0.072 | 0.016 | 0.053 | 0.036 | -0.083 | -0.081 | -0.022 | -0.011 | -0.038 | -0.063 | 0.033 | 0.091 | -0.001 | -0.013 | -0.032 | -0.042
10 | EXOC2 (UniProt Q96KP1) | 0.021 | -0.089 | -0.002 | -0.135 | -0.301 | 0.028 | -0.011 | -0.081 | -0.066 | 0.035 | 0.039 | -0.084 | -0.218 | -0.024 | 0.052 | -0.013 | 0.105 | 0.035 | 0.028 | -0.102
11 | ERCC2 (UniProt P18074) | 0.094 | 0.061 | -0.014 | -0.175 | -0.185 | -0.022 | 0.05 | 0.01 | -0.062 | 0.114 | -0.015 | -0.011 | -0.109 | 0.004 | 0.014 | 0.045 | 0.103 | -0.052 | -0.092 | -0.039
12 | DDX46 (UniProt Q7L014) | 0.196 | 0.094 | 0.271 | -1.44 (active) | -0.084 | 0.1 | 0.104 | 0.102 | -0.113 | 0.604 (active) | -0.185 | -0.087 | -0.178 | -0.197 | 0.095 | 0 | 0.103 | 0.018 | -0.243 | 0.084
13 | DHFR (UniProt P00374) | 0.191 | 0.026 | 0.185 | -0.022 | -0.187 | 0.076 | 0 | 0.182 | 0.177 | -0.225 | 0.095 | 0.209 | 0.849 (active) | -0.139 | -0.02 | 0.082 | 0.042 | 0.57 (active) | 0.072 | -0.048
14 | DAB2 (UniProt P98082) | -0.041 | 0.085 | -0.152 | 0.002 | -0.178 | -0.098 | 0.01 | -0.007 | -0.042 | -0.024 | -0.006 | -0.033 | -0.124 | 0.016 | -0.026 | -0.066 | 0.037 | 0.102 | 0.001 | -0.041
15 | DCAF10 (UniProt Q5QP82) | -0.002 | -0.069 | -0.052 | 0.041 | 0.026 | -0.047 | 0.012 | 0.007 | -0.054 | -0.002 | -0.018 | -0.02 | 0.026 | 0.033 | -0.021 | -0.015 | 0.08 | 0.122 | -0.028 | 0.357 (active)
16 | DHCR7 (UniProt Q9UBM7) | 0.428 (active) | -0.005 | -0.282 | -0.005 | -0.109 | 0.05 | 0.257 | -0.016 | -0.167 | 0.166 | 0.08 | 0.014 | 0.239 | -0.134 | 0.082 | 0.03 | -0.023 | -0.084 | -0.04 | -0.026
